Each structure is given as a SMILES string. Where “and” joins values, the source holds several entries; their conditions need not be identical. Equal values may be shown once. Records with an inconclusive call do not appear. A call without a number means that no potency is given here. Calls of active or inactive are those of the source. The call rests on the fitted dose curve; in most records, active means well fitted cell-killing curve with a large enough effect; inconclusive means small, poorly fitted or top-dose-only effect; inactive means no such curve, though single readings can be large or run the other way.
Potency means the concentration at half of the fitted maximal effect.

This assay in a line: qHTS of pediatric cancer cell lines to identify multiple opportunities for drug repurposing: Confirmatory screen for U-2 OS cells (AID 1347122). Further: nearly all actives have a fitted effect of over 65% in size. The note with it: U-2 OS osteosarcoma cell viability; series mostly up to 45.9 µM. The text has this: Drug repurposing or repositioning has been offered as a strategy for drug development in oncology programs. This approach has special potential for childhood cancers and other rare or orphan diseases, where the expected return on new drug development has been a disincentive to pharmaceuticals.
In this project we exploit the poly-pharmacology of drugs to discover new indications via phenotypic screening of a panel of 19 well-characterized cell lines derived from solid tumors seen in children and adolescents. The goal is to identify approved drugs with previously unrecognized anticancer properties that has the potential to reveal new mechanisms and biological processes involved in carcinogenesis or drug resistance. We employed a titration-based paradigm (quantitative high-throughput screening or qHTS), where all compounds were tested at multiple concentrations for their effect on cell viability. Concentration-response curves (CRCs) were derived directly from the primary screen, and both potency and efficacy values were used to identify compounds with robust bioactivity profiles. We screened the NIH Chemical Genomics Center (NCGC) Pharmaceutical Collection (NPC) and Mechanism Interrogation Plate (MIPE) small molecule collections of approved and investigational compounds against these cell lines; and measured metabolically active cells after 48 hours of compound treatment as a proxy for cell viability.
Assay Submitter: Nathalia J. Martinez, National Center for Advancing Translational Sciences, National Institutes of Health, Rockville, MD, USA; email: natalia.martinez@nih.gov
[1] Shen, M et al. Quantitative high-throughput phenotypic screening of pediatric cancer cell lines identifies multiple opportunities for drug repurposing. Oncotarget 2017 Dec 19;9(4):4758-4772. PMID 29435139.
The cells were obtained from University of North Carolina (UNC), Pediatric Preclinical Testing Program (PPT), and Coriell Institute (CI).
qHTS cell viability assay:
Cells were assayed in growth media at a density of 500-1,000 cells/well. Five microliters of cells were dispensed into 1,536-well, white, solid-bottom, TC-treated plates (Greiner Bio One) using a multidrop dispenser and incubated at 37 degrees C, 5% CO2, under a humidified atmosphere for 5 hours. Twenty-three nanoliters of compounds and controls (neutral control DMSO or positive control bortezomib at final concentration of 2.3 µM) were subsequently transferred by Kalypsys pintool. For primary screens, the MIPE collection was tested at 11-point dilutions (final concentrations range from 0.78 nM to 46 µM) and the NPC collection at 8-point dilutions (final concentrations range from 0.59 nM to 46 µM). Compounds tested in follow-up screens were assayed at 11-point dilutions. Cells were incubated for 48 hours, followed by addition of 3 µL of CellTiter-Glo (Promega). After a 15 min incubation at room temperature, samples were analyzed for luminescence intensity using a ViewLux High-throughput CCD imager equipped with clear filters.
(Quantitative high-throughput screening tests each substance at several concentrations.)
As to `C[C@]12CCC(=O)C=C1CC[C@@H]1[C@H]2[C@@H](O)C[C@@]2(C)[C@H]1CC[C@]2(O)C(=O)CO`, the Potency result is “inactive”.
The same measure for `Cc1nc(Nc2ncc(C(=O)Nc3c(C)cccc3Cl)s2)cc(N2CCN(CCO)CC2)n1`: 3.29 µM (active); for `CCOc1cc(CC(=O)N[C@@H](CC(C)C)c2ccccc2N2CCCCC2)ccc1C(=O)O`: “inactive”; for `Cc1c(C(=O)NN2CCCCC2)nn(-c2ccc(Cl)cc2Cl)c1-c1ccc(Cl)cc1`: 16.5 µM (active).
The same measure for `CCCOc1ccc2nc(NC(=O)OC)[nH]c2c1`: 2.08 µM (active).
For the compound `Nc1ncn([C@H]2C[C@H](O)[C@@H](CO)O2)c(=O)n1`, the Potency result was “inactive”.
Take `Cc1ccc(NC(=O)c2ccc(CN3CCN(C)CC3)cc2)cc1Nc1nccc(-c2cccnc2)n1`: the Potency entry is “inactive”.
The same measure for `Cc1ccc(Nc2nccc(N(C)c3ccc4c(C)n(C)nc4c3)n2)cc1S(N)(=O)=O`: 18.5 µM (active).
For the compound `CCN(CCO)CCCC(C)Nc1ccnc2cc(Cl)ccc12` (stereo unspecified), the Potency result is “inactive”.
The same measure for `CCN(CC)CCOc1ccc(Nc2ncc3cc(-c4c(Cl)cccc4Cl)c(=O)n(C)c3n2)cc1`: 0.657 µM (active); for `Nc1nc(Cl)nc2c1ncn2[C@H]1C[C@H](O)[C@@H](CO)O1`: “inactive”; for `Nc1ccn([C@@H]2O[C@H](CO)[C@@H](O)C2O)c(=O)n1` (stereo partly specified): “inactive”.
Consider `Clc1ccc(C(Cn2ccnc2)OCc2ccc(Sc3ccccc3)cc2)c(Cl)c1` (stereo unspecified), for which the Potency was 18.5 µM (active).
The same measure for `CCCCc1ccc2nc(NC(=O)OC)[nH]c2c1`: 0.329 µM (active); for `CN(C)c1ccc2nc3ccc(=[N+](C)C)cc-3sc2c1`: 2.93 µM (active); for `CS(=O)(=O)OCCCCOS(C)(=O)=O`: “inactive”.
The same measure for `CC(C)C[C@H](NC(=O)[C@H](Cc1ccccc1)NC(=O)c1cnccn1)B(O)O`: 0.0585 µM (active); for `c1cnc2cc3c(cc2n1)C1CNCC3C1`: “inactive”.
On to `O=C(CCc1ccc(O)cc1)c1c(O)cc(O)cc1O`, for which the Potency entry was “inactive”.
The same measure for `Nc1nc(OCc2ccccc2)c2[nH]cnc2n1`: “inactive”; for `O=C1c2c(O)cc(O)cc2OC(c2ccc(O)c(O)c2)C1O` (stereo unspecified): “inactive”.
The same measure for `CN(C)c1ccc(O)c2c1C[C@H]1C[C@H]3[C@H](N(C)C)C(=O)C(C(N)=O)=C(O)[C@@]3(O)C(=O)C1=C2O`: “inactive”; for `CC[C@]1(O)C[C@H]2CN(CCc3c([nH]c4ccccc34)[C@@](C(=O)OC)(c3cc4c(cc3OC)N(C=O)[C@H]3[C@@](O)(C(=O)OC)[C@H](OC(C)=O)[C@]5(CC)C=CCN6CC[C@]43[C@@H]65)C2)C1`: 414 nM (active) and 585 nM (active); for `O=C(NCC1CCCCN1)c1cc(OCC(F)(F)F)ccc1OCC(F)(F)F` (stereo unspecified): “inactive”.
In the case of `CCN(CC)C(=S)SSC(=S)N(CC)CC`, the Potency was 11.7 µM (active).
The same measure for `Oc1ccc(-c2nc(-c3ccc(F)cc3)c(-c3ccncc3)[nH]2)cc1`: “inactive”.

The values are drawn from PubChem BioAssay (NCATS).
